Experimental data: PubChem BioAssay (NCI)
About 83,000 compounds went through this panel and 20% of them were active in at least one assay; those are over-represented in the sample as a whole.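 Activity criterion: percent growth below 10, measured after cells in 96-well plates were exposed to a single compound concentration for 48 hours.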 A number with no mark means an inactive call. The source made the active and inactive calls.

Key:
Experiment in all cases: NCI-60 one-dose screen, 48 h (100 = growth as untreated, 0 = no growth, -100 = all killed)
Settings in all cases: 10 µM unless noted
[1] = system: NCI-H23 lung
[2] = system: NCI-H226 lung
[3] = system: NCI-H322M lung
[4] = system: HOP-62 NSCLC
[5] = system: NCI-H460 lung
[6] = system: HOP-92 NSCLC
[7] = system: NCI-H522 lung
[8] = system: A549/ATCC NSCLC
[9] = system: 786-0 renal
[10] = system: COLO 205 colon

Structure (SMILES)	growth [1]	growth [2]	growth [3]	growth [4]	growth [5]	growth [6]	growth [7]	growth [8]	growth [9]	growth [10]
Cc1cnc(NC(=O)Nc2cc(Br)c(C)cc2OC[C@@H]2CNCCO2)cn1	15%	51.2%	34.3%	12.5%	4.27% (active)	35%	-16.4% (active)	17.5%	2.83% (active)	3.34% (active)
Cc1cnc(Nc2ccc(OCCN3CCCC3)cc2)nc1Nc1cccc(S(=O)(=O)NC(C)(C)C)c1	15.8%	-61.9% (active)	28%	-8.87% (active)	10.4%	-72.1% (active)	-46.4% (active)	-53.6% (active)	-84.8% (active)	-67.6% (active)
O=C(COc1ccc(/C=C2\Cc3ccc(Cl)cc3C2=O)cc1)Nc1nccs1	88.9%	98.4%	118%	101%	95.2%	77.5%	-7.85% (active)	83.7%	95.8%	124%
COc1cc2ncnc(Oc3cccc(NC(=O)Nc4cc(C(C)(C)C(F)(F)F)on4)c3)c2cc1OC	19.4%	23.9%	1.62% (active)	37.1%	34.3%	-3.15% (active)	0.301% (active)	33.4%	39.5%	1.14% (active)
Nc1nc(=S)c2ncn(C3OC(COC(=O)c4ccc(Cl)cc4)C(OC(=O)c4ccc(Cl)cc4)C3OC(=O)c3ccc(Cl)cc3)c2[nH]1 (stereo not given)	91.9%	86.9%	97.8%	106%	91.1%	82.7%	86.8%	98%	84.4%	123%
CC[C@@H]1C(=O)N(C)c2cnc(Nc3ccc(C(=O)NC4CCC(N5CCN(CC6CC6)CC5)CC4)cc3OC)nc2N1C(C)C (stereo not given in full)	-1.19% (active)	49.7%	23.3%	-29.7% (active)	1.14% (active)	20.7%	-52.8% (active)	-6.16% (active)	-80.2% (active)	-61.9% (active)
COc1ccc(C2CC(=O)c3c(O)c(OC)c(OC)c(OC)c3O2)c(O)c1 (stereo not given)	27.5%	66.8%	51.4%	64.9%	9.27% (active)	77.9%	12%	28.1%	47.2%	57.3%
CC(CCCC(=O)O)c1ccoc1 (stereo not given)	97.7%	102%	99.8%	101%	110%	108%	83.2%	100%	98.8%	101%
O=C1OCC2=C1C(c1cccc(F)c1)c1cc3c(cc1N2CCO)OCCO3 (stereo not given)	25.4%	26.2%	45.3%	30.5%	9.42% (active)	66.6%	17.1%	18.1%	26.4%	-5.04% (active)
COc1cc2ncnc3c2cc1OCCCCCN(C)Cc1ccc(Br)cc1N3	70.2%	88.3%	0.138% (active)	74.5%	36.7%	64.6%	-9.44% (active)	35.1%	68.7%	51.3%
CN1CCN(c2ccc(OC(F)(F)F)c(Nc3ncc4c(n3)-c3c(c(C(N)=O)nn3CCO)CC4)c2)CC1	26%	57.8%	58.1%	5.17% (active)	5.8% (active)	25.8%	-22% (active)	9.12% (active)	17%	-15.4% (active)
[2H]C1([2H])[C@H](C)O[C@H](C)C([2H])([2H])N1c1ccc(NC(=O)c2cccc(-c3ccc(OC(F)(F)F)cc3)c2C)cn1	58.5%	58.7%	83.4%	77.7%	85.1%	8.86% (active)	44.7%	68.9%	74.1%	81.6%
CN(C)CCn1c(=O)c2c3cc4c(cc3n(CCN(C)C)c2c2ccc(Cl)cc21)OCO4	36.9%	55%	49.1%	26.3%	12.7%	65.9%	44.5%	31.7%	61.1%	27%
